This note sets out measurements from PubChem BioAssay (NCI).

About 83,000 compounds went through this panel and 20% of them were active in at least one assay; those are over-represented in the sample as a whole.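 Negative percent growth values reflect cell death: -40 means 40% of the cells present at the start died, and -100 means all died.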 A number with no mark means an inactive call. The source made the active and inactive calls. The calls were made as follows: active = growth percent below 10; inactive = the rest.

What all share (assay): NCI-60 one-dose screen, 48 h (100 = growth as untreated, 0 = no growth, -100 = all killed)
Conditions in all cases: 10 µM unless noted

Assay [1] concerns NCI-H23 lung.
Assay [2] relates to NCI-H226 lung.
For assay [3], the system named is NCI-H322M lung.
The test system of assay [4] is HOP-62 NSCLC.
The subject of assay [5] is NCI-H460 lung.
The subject of assay [6] is HOP-92 NSCLC.
Assay [7] concerns NCI-H522 lung.
The subject of assay [8] is A549/ATCC NSCLC.
In assay [9] the test system is 786-0 renal.
In assay [10] the test system is COLO 205 colon.
The subject of assay [11] is DU-145 prostate.
Assay [12] has as its system K-562 leukemia.
For assay [13], the system named is MALME-3M melanoma.
Assay [14] has as its system MDA-MB-231 breast.
For assay [15], the system named is RXF 393 renal.
In assay [16] the test system is SF-268 CNS.
Assay [17] relates to SF-295 CNS.
For assay [18], the system named is SF-539 CNS.
In assay [19] the test system is UACC-257 melanoma.
The test system of assay [20] is M14 melanoma.

Consider `COc1cc2nc(Cl)nc(Nc3cccc(C(=O)/C=C/c4ccc(Cl)cc4)c3)c2cc1OC`, for which the growth in assay [1] is 80.9%; in [2], 88.1%; in assay [3], 83.1%; in [4], 86.8%; in [5], 91.3%; in [6], 78.3%. In addition, the growth in assay [7] was 77.6%; in [8], 78.2%; in [9], 64.8%; in [10] it was 86.9%; in [11], 88.2%; in [12], 11.3%. For the same compound, the growth in assay [13] was 88.2%; in [14] it was 73.7%; in assay [15], 62.7%; in assay [16], 85.7%; in assay [17] it was 80.6%; in assay [18] it was 50%. For the same compound, the growth was 94% in assay [19] and 70.2% in [20].

Take `NCCn1cc(-c2nc(-c3c[nH]c4ncccc34)cs2)c2cc(F)ccc21`: the growth in assay [1] was 76.7%; in assay [2] it was 74.5%; in assay [3], 76.9%; in assay [4], 73.6%; in assay [5], 51.3%; in [6], 49.1%. For the same compound, the growth in assay [7] was 90.7%; in assay [8], 61.7%; in [9], 87.5%; in assay [10], 49.2%; in assay [11] it was 93.9%; in [12], 22.6%. In addition, the growth in assay [13] was 78.6%; in assay [14], 63.9%; in [15] it was 86.7%; in assay [16] it was 82.1%; in assay [17] it was 96.7%; in [18], 82.7%. The growth is 93.8% in [19] and 86.2% in assay [20].

As to `C=C(C)[C@@H]1CC[C@]2(C=NCCCNCCCCNCCCN)CC[C@]3(C)[C@H](CC[C@@H]4[C@@]5(C)CCCNC(C)(C)[C@@H]5CC[C@]43C)[C@@H]12`, the growth in [1] is 82.5%; in [2], 80.1%; in [3], 100%; in [4], 92.9%; in [5] it was 91.7%; in assay [6], 92.4%. Moreover, the growth in assay [7] is 99.6%; in [8], 88.8%; in assay [9], 107%; in assay [10], 79.1%; in [11] it was 101%; in assay [12], 20.1%. The growth in [13] is 103%; in [14], 104%; in assay [15], 110%; in [16] it was 102%; in [17], 91.2%; in assay [18], 95.3%. Further, the growth is 107% in [19] and 98.5% in assay [20].

As for `Cc1ccc(-c2nn(Cc3cn(-c4cc(C)nc5ccccc45)nn3)c3ncnc(N)c23)cc1`, the growth was 68.7% in assay [1]; 35% in assay [2]; 40.6% in [3]; 60.4% in assay [4]; 68.4% in assay [5]; -0.284% (active) in assay [6]. The growth is 55.5% in [7]; 44.1% in [8]; 48.6% in [9]; 54.7% in assay [10]; 47.8% in [11]; 53.2% in assay [12]. For the same compound, the growth in assay [13] was 52.5%; in assay [14], 33.1%; in assay [15], 27.3%; in assay [16], 35.8%; in assay [17] it was 66.5%; in assay [18], 74.7%. Moreover, the growth in assay [19] was 42.5%; in assay [20], 52.7%.

For the compound `N#C/C(=C\c1ccc(-c2ccc(Br)cc2)o1)c1nc(-c2ccco2)cs1`, the growth is 89.4% in [1]; 88.2% in assay [2]; 85% in [3]; 95.7% in assay [4]; 91.4% in assay [5]; 86.3% in assay [6]. Moreover, the growth in assay [7] was 93.2%; in assay [8] it was 98.3%; in [9] it was 98.8%; in assay [10], 102%; in assay [11], 101%; in assay [12], 97.9%. The growth was 97.7% in assay [13]; 76% in [14]; 101% in assay [15]; 101% in [16]; 91.2% in assay [17]; 90.8% in assay [18]. The growth in assay [19] is 102%; in [20], 89.2%.

As to `CCC(=O)c1c(C)[nH]c(C)c1C`, the growth was 94% in assay [1]; 101% in assay [2]; 94.6% in assay [3]; 77.8% in [4]; 55.5% in assay [5]; 107% in assay [6]. Also, the growth in [7] is 56.2%; in assay [8] it was 86.2%; in assay [9], 99.2%; in assay [10], 89.4%; in assay [11], 0.904% (active); in assay [12] it was 110%. The growth in assay [13] is 116%; in assay [14], 95.8%; in assay [15], 80.4%; in assay [16], 90.7%; in [17] it was 68.3%; in assay [18], 105%. Moreover, the growth in [19] was 99%; in assay [20] it was 90.4%.

Regarding `Cc1csc(Nc2nc(-c3ccc(Cl)cc3)nc(C(Cl)(Cl)Cl)n2)n1`, the growth was 95.3% in assay [1]; 110% in [2]; -3.18% (active) in assay [3]; 76.4% in assay [4]; 56.6% in assay [5]; 83.3% in [6]. The growth is 92.8% in assay [7]; 34.6% in assay [8]; 89.5% in assay [9]; 52.6% in [10]; 12.6% in [11]; 87.2% in assay [12]. Besides, the growth in assay [13] was 99.9%; in assay [14], 79.9%; in assay [15], 87.1%; in assay [16], 90.5%; in assay [17], 60.8%; in [18], 87.2%. Moreover, the results for the growth in assay [19] and in [20] were 98.7% and 95.9%, respectively.
